Results on 15 compounds are retold here after PubChem BioAssay (EPA / NIEHS).

Read-out in assay [1]: Vascular cell adhesion molecule 1 (VCAM1), VCAM1 (gene 7412)
As to the kind of experiment: BSK_IMphg_VCAM1: BioMAP Diversity Plus: IMphg Assay for Vascular cell adhesion molecule 1 (VCAM1) Biomarker Activity (AID 2284286). Conditions: primary human endothelial cells with macrophages. The gist of the method: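 ELISA read-out of VCAM-1 on venular endothelial cell/macrophage co-cultures at 24 h post-treatment, with DMSO as baseline and positive-direction fitting. Parallel sulforhodamine B total-protein staining (560 nm) served as the overt cytotoxicity measure.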

Read-out in assay [2]: Intercellular Adhesion Molecule 1 (ICAM1), ICAM1 (gene 3383)
Briefly: BSK_hDFCGF_ICAM1: BioMAP Diversity Plus: hDFCGF Assay for Intercellular Adhesion Molecule 1 (ICAM1) Biomarker Activity (AID 2284287). Conditions: primary human foreskin fibroblasts. The gist of the method:
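ICAM-1 ELISA readout 24 h after dosing, DMSO as baseline, in human dermal foreskin fibroblast cultures. Cytotoxicity checked in parallel wells by SRB staining (0.1% SRB, 10% TCA fixation, 560 nm).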

Read-out in a further assay: CD40, CD40 (gene 958)
Briefly: BSK_IMphg_CD40: BioMAP Diversity Plus: IMphg Assay for CD40 Biomarker Activity (AID 2284288). Conditions: primary human endothelial cells with macrophages. Put shortly: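 ELISA read-out of cell-surface CD40 at 24 h in human venular endothelial cell/macrophage co-cultures. Activity fitted in the positive direction against DMSO; parallel SRB staining (560 nm) gauges overt cytotoxicity.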

Read-out in assay [3]: TIMP metallopeptidase inhibitor 2 (TIMP2), TIMP2 (gene 7077)
As to the kind of experiment: BSK_hDFCGF_TIMP2: BioMAP Diversity Plus: hDFCGF Assay for TIMP metallopeptidase inhibitor 2 (TIMP2) Biomarker Activity (AID 2284289). Conditions: primary human foreskin fibroblasts. The gist of the method: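 Primary human foreskin fibroblasts in the hDFCGF system, dosed for 24 h; TIMP-2 level measured by ELISA, fitted in the positive direction against DMSO; cytotoxicity checked in parallel by sulforhodamine B total protein staining.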

Read-out in assay [4]: Interleukin-1 alpha (IL1a), IL1A (gene 3552)
As to the kind of experiment: BSK_IMphg_IL1a: BioMAP Diversity Plus: IMphg Assay for Interleukin-1 alpha (IL1a) Biomarker Activity (AID 2284290). Particulars: primary human endothelial cells with macrophages. The gist of the method:
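IL-1α is quantified by ELISA at 24 h in the endothelial/macrophage IMphg co-culture, with gain of signal fitted relative to DMSO. Parallel SRB total-protein staining flags overt toxicity.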

Read-out in assay [5]: E-selectin (Homo sapiens) (UniProt P16581)
Briefly: BSK_IMphg_ESelectin: BioMAP Diversity Plus: IMphg Assay for Eselectin Biomarker Activity (AID 2284291). Conditions: primary human endothelial cells with macrophages. The gist of the method:
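Analysed against DMSO baseline in the positive fitting direction, this endpoint is an ELISA read of E-selectin. It comes from human venular endothelial cells co-cultured with macrophages, sampled 24 h post-dose.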

A short description of assay [6]: BSK_IMphg_SRB: Viability Assessment in the BioMAP Diversity Plus: IMphg Assay (AID 2284292).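 Also: measured one day after compound addition.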 Particulars: primary human endothelial cells with macrophages. The gist of the method: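 SRB viability endpoint: cultures of human endothelial cells plus macrophages fixed with 10% TCA, stained with 0.1% SRB, read at 560 nm 24 h post-dosing. Only gain-of-signal fitted, relative to DMSO.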

Read-out in assay [7]: Interleukin-10 (IL10), IL10 (gene 3586)
As to the kind of experiment: BSK_IMphg_IL10: BioMAP Diversity Plus: IMphg Assay for Interleukin-10 (IL10) Biomarker Activity (AID 2284294). Conditions: primary human endothelial cells with macrophages. Put shortly: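 IL-10 read by ELISA after 24 h chemical exposure of primary human venular endothelial cell/macrophage cocultures, with DMSO as baseline. Parallel SRB staining (560 nm) gauged overt cytotoxicity.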

Assay [8] in a line: BSK_IMphg_SRB.Mphg: Macrophage Viability Assessment in the BioMAP Diversity Plus: IMphg Assay (AID 2284295). Particulars: primary human endothelial cells with macrophages. Put shortly:
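Cytotoxicity read-out: parallel cultures fixed with 10% TCA, stained with 0.1% sulforhodamine B, read at 560 nm. System combines venular endothelium and macrophages; sampled 24 h post-dosing, fitted positively relative to DMSO control.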

Read-out in assay [9]: Thrombomodulin, THBD (gene 7056)
As to the kind of experiment: BSK_LPS_Thrombomodulin: BioMAP Diversity Plus: LPS Assay for Thrombomodulin Biomarker Activity (AID 2284296). Conditions: primary human HUVEC with PBMC. Put shortly: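 Thrombomodulin on the surface of LPS-activated endothelial/PBMC co-cultures was quantified by ELISA at 24 hours post-dosing, with DMSO as baseline. Parallel SRB total-protein staining flagged overt cytotoxicity.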

Several values for one entry are separate records, joined by “and”; a condition that tells them apart may be missing. Equal entries are not always repeated. Some structures have more than one record in an assay (separate samples or runs), and their calls can disagree. Activity calls are given as the source filed them. The calls were made as follows: active = hit-call score of the fitted dose curve at least 0.9, where 1 is the maximum; inactive = score below 0.9.

E-selectin (Homo sapiens), sequence (P16581 whole entry, looked up): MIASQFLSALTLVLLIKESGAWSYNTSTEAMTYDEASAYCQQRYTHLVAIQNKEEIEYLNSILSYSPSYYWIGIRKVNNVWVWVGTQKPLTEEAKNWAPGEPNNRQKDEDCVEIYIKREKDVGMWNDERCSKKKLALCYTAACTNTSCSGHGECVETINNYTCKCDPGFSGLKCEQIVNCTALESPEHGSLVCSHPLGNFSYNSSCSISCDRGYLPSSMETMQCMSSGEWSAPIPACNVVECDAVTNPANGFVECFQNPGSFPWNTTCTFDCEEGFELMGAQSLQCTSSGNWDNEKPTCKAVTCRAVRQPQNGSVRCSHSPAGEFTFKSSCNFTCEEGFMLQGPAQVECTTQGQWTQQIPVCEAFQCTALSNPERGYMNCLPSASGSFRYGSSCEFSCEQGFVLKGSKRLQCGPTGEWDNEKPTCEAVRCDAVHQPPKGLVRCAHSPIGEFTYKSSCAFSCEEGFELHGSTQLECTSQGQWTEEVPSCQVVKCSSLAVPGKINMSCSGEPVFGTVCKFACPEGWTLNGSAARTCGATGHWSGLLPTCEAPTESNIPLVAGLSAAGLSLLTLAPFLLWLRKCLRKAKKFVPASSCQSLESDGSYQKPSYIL

For the compound `O=C(O)C=CC(F)(C(F)(F)F)C(F)(F)F`, the outcome in assay [1] was “inactive”; in assay [2] it was “inactive”; in the assay with CD40, CD40 (gene 958), “inactive”; in assay [3], “inactive”; in assay [4], “inactive”; in [5] it was “inactive”. Besides, the result in assay [6], in assay [7], in assay [8] and in assay [9] was inactive.

As to `OCC(F)(F)OC(F)(F)C(F)(F)OC(F)(F)C(F)(F)OC(F)(F)CO`, the outcome in [1] is “inactive”; in assay [2], “inactive”; in the assay with CD40, CD40 (gene 958), “inactive”; in assay [3], “inactive”; in assay [4], “inactive”; in assay [5], “inactive”. Further, the outcome in assay [6], in assay [8] and in assay [9] was inactive. The AC50 (usually the concentration giving half of the maximal activity seen) was 33.8 µM (active) in [2]; 30 µM (active) with CD40, CD40 (gene 958); 8.46 µM (active) in assay [3]; 5.2 µM (active) in [5]; 30 µM (active) in assay [7]; 4.54 µM (active) in assay [9].

Consider `CC(O)C(F)(F)C(F)(F)F` (centres undefined), for which the outcome is “inactive” in assay [1]; “inactive” in assay [2]; “inactive” with CD40, CD40 (gene 958); “inactive” in assay [3]; “inactive” in assay [4]; “inactive” in assay [5]. Also, the result in assay [6], in [7], in assay [8] and in [9] was inactive. The AC50 in the assay with CD40, CD40 (gene 958) was 2.17 µM (active).

In the case of `C=CC(=O)OCC(F)(F)C(F)F`, the AC50 in [1] is 30 µM (active); in assay [2] it was 43.5 µM (active) and 29.6 µM (active); in the assay with CD40, CD40 (gene 958), 21.6 µM (active) and 23.6 µM (active); in assay [3], 5.95 µM (active) and 20.8 µM (active); in assay [5], 44.6 µM (active); in assay [7], 43.4 µM (active) and 39.2 µM (active). Also, the AC50 in [9] is 30 µM (active) and 39 µM (active). Moreover, the result in assay [1], in [4], in assay [5], in [6] and in [8] was inactive.

Turning to `O=C(O)C(F)(F)C(F)(F)C(=O)O`, the outcome was “inactive” in assay [1]; “inactive” in assay [2]; “inactive” in the assay with CD40, CD40 (gene 958); “inactive” in [3]; “inactive” in [4]; “inactive” in [5]. Moreover, the result in assay [6], in assay [7], in assay [8] and in assay [9] was inactive.

Take `OCC(F)(F)OC(F)(F)C(F)(F)OC(F)(F)CO`: the outcome was “inactive” in assay [1]; “inactive” in assay [2]; “inactive” in the assay with CD40, CD40 (gene 958); “inactive” in assay [3]; “inactive” in [4]; “inactive” in assay [5]. Further, the result in assay [6], in assay [7], in [8] and in assay [9] was inactive. The AC50 in assay [4] is 334 nM (active).

Turning to `NC(=O)C(F)(F)C(F)(F)F`, the outcome in assay [1] is “inactive”; in assay [2], “inactive”; with CD40, CD40 (gene 958), “inactive”; in [3] it was “inactive”; in assay [4], “inactive”; in assay [5], “inactive”. Also, the result in assay [6], in assay [7], in assay [8] and in assay [9] was inactive.

Regarding `COP(=O)(CCC(=O)NCO)OC`, the outcome in assay [2], in assay [3] and in assay [9] was inactive.

Regarding `OCC(F)(F)OC(F)(F)C(F)(F)OC(F)(F)C(F)(F)OC(F)(F)F`, the AC50 was 47.7 µM (active) in assay [1]; 19.2 µM (active) in [2]; 7.58 µM (active) and 49.2 µM (active) with CD40, CD40 (gene 958); 26.6 µM (active) and 47.5 µM (active) in assay [4]; 38.6 µM (active) and 44.3 µM (active) in [5]; 47.8 µM (active) and 53.7 µM (active) in assay [6]. Also, the AC50 is 45.9 µM (active) and 42.6 µM (active) in [7]; 21 µM (active) and 15.3 µM (active) in assay [8]. Also, the result in assay [1], in [2], in assay [3] and in [9] was inactive.

On to `COC(=O)C(F)(F)C(F)(F)OC(F)(C(F)(F)F)C(F)(F)OC(F)=C(F)F` (centres undefined), for which the outcome in [1] is “inactive”; in assay [2], “inactive”; with CD40, CD40 (gene 958), “inactive”; in [3] it was “inactive”; in [4] it was “inactive”; in assay [5], “inactive”. Moreover, the result in assay [6], in assay [7], in assay [8] and in [9] was inactive.

On to `O=S(=O)(F)C(F)(F)C(F)(F)C(F)(F)C(F)(F)C(F)(F)C(F)(F)C(F)(F)C(F)(F)F`, for which the outcome in [1] was “inactive”; in assay [2], “inactive”; with CD40, CD40 (gene 958), “inactive”; in assay [3] it was “inactive”; in [4], “inactive”; in assay [5] it was “inactive”. Besides, the result in assay [6], in [7], in assay [8] and in assay [9] was inactive.

For the compound `O=C(O)C(F)(F)OC(F)(F)C(F)(F)OC(F)(F)C(=O)O`, the outcome was “inactive” in [1]; “inactive” in assay [2]; “inactive” with CD40, CD40 (gene 958); “inactive” in assay [3]; “inactive” in assay [4]; “inactive” in assay [5]. The outcome in assay [6], in assay [7], in [8] and in assay [9] was inactive.

With `FC(F)(F)C(F)(C(F)(F)F)C(F)(F)C(F)(F)CC1CO1` (centres undefined), the outcome was “inactive” in assay [1]; “inactive” in assay [2]; “inactive” with CD40, CD40 (gene 958); “inactive” in [3]; “inactive” in assay [4]; “inactive” in assay [5]. Further, the outcome in [6], in assay [7], in assay [8] and in [9] was inactive. In addition, in [3], the AC50 was 0.319 µM (active).

Regarding `O=C(O)C(F)(OC(F)(F)C(F)(F)C(F)(F)F)C(F)(F)F` (centres undefined), the outcome in assay [1] was “inactive”; in assay [2] it was “inactive”; with CD40, CD40 (gene 958), “inactive”; in assay [3] it was “inactive”; in [4], “inactive”; in [5], “inactive”. Besides, the outcome in assay [6], in assay [7], in [8] and in assay [9] was inactive. Besides, the AC50 is 220 nM (active) in [4]; 673 nM (active) and 652 nM (active) in [7]; 30 µM (active) in [8].

`O=C(O)C(F)(F)OC(F)(F)C(F)(F)OC(F)(F)F`: the outcome in assay [1] is “inactive”; in assay [2], “inactive”; with CD40, CD40 (gene 958) it was “inactive”; in assay [3], “inactive”; in assay [4], “inactive”; in assay [5], “inactive”. In addition, the outcome in assay [6], in assay [7], in assay [8] and in assay [9] was inactive. Besides, the AC50 in assay [8] was 11.3 µM (active).
